Experimental data reported in PubChem BioAssay.
Where “and” joins values, the source holds several entries; their conditions need not be identical. Equal values may be shown once. Calls of active or inactive are those of the source.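 The calls were made as follows, unless noted: active = thallium flux through the channel raised or lowered by more than 3 SD from vehicle-only wells, actives on both sides; inactive = the rest.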

Columns and labels:
[1] = blockers of polyQ-driven CASP3 activation – cell-based (AID 1583); settings: polyglutamine-induced caspase-3 activation, cell assay; stronger effect = higher value;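 tested at 10 µM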
[2] = yeast 75Q aggregation reduction – 75Q-TubU reporter (AID 1593); settings: Yeast 75Q polyglutamine aggregation reporter
[3] = blockers of cytochrome c efflux from mitochondria – biochemical, purified mitochondria (AID 1603); settings: stronger effect = lower value;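 also: mouse liver mitochondria challenged with calcium chloride; signal normalized to the plate average as 100%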
[4] = polyglutamine aggregate formation blockers (AID 1604); settings: polyglutamine-induced protein aggregation inhibition assay; stronger effect = higher value; tested at 2.5 µM
[5] = glutamate transport activators, MN-1 cells, MN-1 cell line (AID 1612); settings: MN-1 motor neuron cells, stronger effect = higher value;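 also: tested at 1 µM final; 0% = mean of DMSO vehicle wells on each plate; positive means more glutamate uptake than control and negative means less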
[6] = signal quenchers or enhancers, Cy5 substrate/SSB – biochemical, NIH Clinical Collection, E. coli SSB, artefact control for HCV NS3 helicase inhibitor project (AID 743268; call rule not given here); settings: Cy5-oligo bound E. coli SSB, fluorescence interference
[7] = system: Hepatitis C virus NS3 helicase; assay: blockers of NS3h binding to DNA – biochemical, fluorescence polarization, NIH Clinical Collection, primary screen (AID 743270; call rule not given here); settings: NS3 helicase binding to Cy5-dT15 DNA, stronger effect = higher value, concentration not given here
[8] = target: Single-stranded DNA-binding protein (Escherichia coli (strain K12)) (UniProt P0AGE0); assay: SSB-ssDNA binding inhibitors – biochemical, fluorescence polarization, NIH Clinical Collection, counter-screen for HCV NS3 helicase inhibitor project (AID 743271; in the data active = inhibition above about 28%); settings: E. coli SSB-DNA binding, stronger effect = higher value, concentration not given here
[9] = compounds distorting NS3 helicase fluorescence signal – biochemical, NIH Clinical Collection, artefact control for HCV NS3 helicase inhibitor project (AID 743272; call rule not given here;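 also: HCV NS3 helicase with a Cy5 labelled single stranded DNA probe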); settings: fluorescence interference counterscreen, HCV NS3 helicase assay; stronger effect = lower value
[10] = galactose survival enhancers in mitochondrial complex I cybrids – cell-based, galactose medium, ATP luminescence, primary screen (AID 1645843;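 active = z-score of at least 1.8 in each of two replicates, scored against plate mean and spread of sample wells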;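 also: positive z means more ATP and so rescue of galactose-driven cybrid death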); settings: complex I mutant cybrid cells, 72 h, stronger effect = higher value
F380Y/beta4 = assay: BK channel mutant inhibitors and activators – cell-based, U2OS BacMam, thallium flux, beta subunits, selectivity assay, profiling panel (AID 1259406); settings: U2OS BacMam BK variants, at 30 µM;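 also: initial slope of Thallos dye fluorescence rise after thallium is added; log ratio against the mean of 0.3% DMSO vehicle wells on the same plate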
[11] = target: Calcium-activated potassium channel subunit alpha-1 (Homo sapiens) + Leucine-rich repeat-containing protein 26 (Homo sapiens) (UniProt Q12791+Q2I0M4); assay: as above; settings: U2OS BacMam BK variants, F380Y/Slo1WT/gamma1, at 30 µM
Calcium-activated potassium channel subunit alpha-1 (Homo sapiens) + Leucine-rich repeat-containing protein 26 (Homo sapiens), sequence (Q2I0M4 whole entry, looked up, one chain of several): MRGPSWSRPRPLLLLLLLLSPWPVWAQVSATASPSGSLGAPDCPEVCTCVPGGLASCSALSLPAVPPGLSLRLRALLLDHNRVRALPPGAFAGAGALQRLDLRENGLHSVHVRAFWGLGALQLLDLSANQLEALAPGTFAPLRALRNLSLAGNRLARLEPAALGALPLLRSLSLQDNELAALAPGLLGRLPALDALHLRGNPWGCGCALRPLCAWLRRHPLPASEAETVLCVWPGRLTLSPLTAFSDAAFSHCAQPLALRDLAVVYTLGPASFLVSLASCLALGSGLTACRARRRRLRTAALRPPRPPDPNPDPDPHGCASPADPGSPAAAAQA

R275C = assay: as above; settings: U2OS BacMam BK variants, at 30 µM
R275C/beta1 = assay: as above; settings: U2OS BacMam BK variants, at 30 µM
R275C/beta2Delta = assay: as above; settings: U2OS BacMam BK variants, at 30 µM
R275C/beta4 = assay: as above; settings: U2OS BacMam BK variants, at 30 µM
R275C/Slo1WT/beta2 = assay: as above; settings: U2OS BacMam BK variants, at 30 µM

| Compound | inhibition [1] [%] | score [2] | cytochrome c release ratio [3] | inhibition of aggregation [4] [%] | glutamate uptake change [5] [%] | fluorescence ratio [6] | inhibition [7] | inhibition [8] | fluorescence ratio [9] | z-score [10] | log fold change Tl+ flux (F380Y/beta4) | log fold change Tl+ flux [11] | log fold change Tl+ flux (R275C) | log fold change Tl+ flux (R275C/beta1) | log fold change Tl+ flux (R275C/beta2Delta) | log fold change Tl+ flux (R275C/beta4) | log fold change Tl+ flux (R275C/Slo1WT/beta2) |
| --- | --- | --- | --- | --- | --- | --- | --- | --- | --- | --- | --- | --- | --- | --- | --- | --- | --- |
| CC(C[N+](C)(C)C)OC(N)=O (centres undefined) | 18.5 | 1.26 | 0.92 | -22.2 | -0.67 | 1.06 (inactive) | -3.18% (inactive) | -1.24% (inactive) | 1.01 (inactive) | -0.115 (inactive) and 0.415 (inactive) and 0.59 (inactive) | 0.00469 (inactive) | 0.00848 (inactive) | 0.0156 (inactive) | 0.0122 (inactive) | 0.00284 (inactive) | 0.043 (inactive) | 0.0355 (inactive) |
| CC(COc1ccccc1)N(CCCl)Cc1ccccc1 (centres undefined) | 31.4 | 0.5 | 4.04 | 33.3 | 18.7 | 1.06 (inactive) | -5% (inactive) | -0.48% (inactive) | 0.95 (inactive) | -0.605 (inactive) and -1.23 (inactive) | -0.0516 (inactive) | -0.0217 (inactive) | -0.0819 (inactive) | 0.0364 (inactive) | -0.0434 (inactive) | 0.0533 (inactive) | -0.0106 (inactive) |
| CC1(C)O[C@@H]2[C@@H](CO[C@@]3(COS(N)(=O)=O)OC(C)(C)O[C@@H]23)O1 | – | – | – | – | – | 1.04 (inactive) | -0.4% (inactive) | -6.26% (inactive) | 1.02 (inactive) | -0.1 (inactive) | 0.0387 (inactive) | 0.0353 (inactive) | -0.04 (inactive) | 0.0176 (inactive) | 0.0245 (inactive) | -0.0182 (inactive) | 0.00527 (inactive) |
| CCCc1nc2c(C)cc(-c3nc4ccccc4n3C)cc2n1Cc1ccc(-c2ccccc2C(=O)O)cc1 | – | – | – | – | – | 1.02 (inactive) | 17% (active) | 16.8% (inactive) | 1.04 (inactive) | 1.57 (inactive) and -0.14 (inactive) | -0.000976 (inactive) | 0.054 (inactive) | -0.0814 (inactive) | -0.0256 (inactive) | -0.00129 (inactive) | 0.033 (inactive) | 0.0168 (inactive) |
| CC1=C(/C=C/C(C)=C/C=C/C(C)=C/C(=O)O)C(C)(C)CCC1 | 16 | 0.91 | 3.67 | 19.4 | -29.4 | 1.02 (inactive) | 1.36% (inactive) | 2.57% (inactive) | 0.87 (inactive) | – | 0.0201 (inactive) | 0.0114 (inactive) | 0.0107 (inactive) | 0.0531 (inactive) | 0.0707 (inactive) | -0.0336 (inactive) | -0.0605 (inactive) |
